Values without a mark were called inactive. Records with an inconclusive call do not appear. Active and inactive are the calls of the source. Unless noted, calls come from the whole dose curve; as a rule, active = well fitted curve in either direction with a large enough effect (not every such curve was filed as active); inconclusive = small, poorly fitted or top-dose-only effect, or another doubt; inactive = flat fitted curve, though single readings scatter.
How the values were obtained:
[1] = molecular target: Lysosomal acid glucosylceramidase (Homo sapiens) (UniProt P04062); experiment: Glucocerebrosidase-p2 (AID 348; in the data active = potency below about 10 µM; note: potency is the fitted concentration of half-maximal effect); conditions: purified GBA, blue fluorogenic substrate, 40 min
Method in brief: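 Compounds titrated from 0.6 nM upwards against 0.2 nM enzyme in pH 5.9 citric acid/KH2PO4, taurocholate, tween-20; blue fluorogenic substrate 80 uM, 40 min room temperature, stopped and read Ex 365/Em 440 for AC50.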

[2] = AP1 Signaling Pathway (AID 357); conditions: ME-180 AP-1-bla reporter, EGF-induced, beta-lactamase ratio, 5 h; at 7.69 µM (top of the series) unless noted;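 note: ME-180 reporter cells stimulated with EGF at its EC50 level; % is set by controls: 0 for no effect and ±100 for the full control effect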
Method in brief: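 A ratiometric CCF4 readout (405 nm excitation; 460 and 530 nm emission) quantified AP-1-driven beta-lactamase in ME-180 cells after 5 h with compound and EC50 EGF; AC50 values were derived for activators and inhibitors.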

[3] = molecular target: Cytochrome P450 1A2 (Homo sapiens) (UniProt P05177); experiment: p450-cyp1a2 (AID 410; calls by dose curve; note: potency is the fitted concentration of half-maximal effect;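 for activity change, negative = inhibition: -100% = full effect of reference inhibitor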); conditions: recombinant CYP1A2, luciferin-ME demethylation, luminescence; series mostly up to 11.4 µM
Method in brief: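 Inhibition was calculated relative to 57 uM furafylline (full inhibition). The reaction used human CYP1A2 at 20nM with Luciferin-ME at its Km, 100uM, driven by an NADPH-regenerating system for 60 min at room temperature.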

[4] = NFAT Signaling Pathway (AID 444); conditions: Jurkat NFAT-bla M1, carbachol, beta-lactamase ratio, 5 h; at 7.69 µM (top of the series) unless noted;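 note: carbachol stimulus at about its EC50 of 1 µM final; % is set by controls: 0 for no effect and ±100 for the full control effect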
Method in brief: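 Read-out: CCF4 FRET ratio (460 nm/530 nm) after 1 h RT dye loading, used for %activity and AC50 from titration series. Cells: Jurkat NFAT-β-lactamase/M1 line, treated with compound plus 1 uM carbachol for 5 h, 37 °C.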

[5] = Stat Signaling Pathway (AID 446); conditions: ME-180 (cervical carcinoma) SIE beta-lactamase reporter, IL-6 stimulated, 5 h; at 7.69 µM (top of the series) unless noted;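 note: ME-180 cervical cancer cells given 40 pM IL-6 alongside compound; SIE-controlled beta-lactamase reporter measured as 460/530 nm FRET emission ratio; % is set by controls: 0 for no effect and ±100 for the full control effect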
Method in brief: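 IL-6/STAT signaling read in ME-180 cells via an SIE beta-lactamase reporter. Stimulus was 40 pM IL-6 (its AC50) for 5 hrs, so both activation and inhibition register.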

[6] = molecular target: Glucocorticoid receptor (Homo sapiens) (UniProt P04150); experiment: GR-GFP Redistribution (AID 450;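 active = compounds whose dose series gives a full or clear partial fitted curve of increased nuclear translocation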; note: potency is the fitted concentration of half-maximal effect); conditions: U2OS GR-GFP nuclear translocation, laser cytometry, 2 h
[7] = molecular target: Glucocorticoid receptor (Homo sapiens) (UniProt P04150); experiment: GR-EFC Redistribution (AID 451; calls by dose curve; note: potency is the fitted concentration of half-maximal effect); conditions: CHO-K1 GR-EFC translocation, beta-gal luminescence, 2 h
Method in brief: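 Translocation of GR-ED fusion to nuclear EA restores b-gal, read by luminescence after 1 h room-temperature detection. Engineered CHO-K1 biosensor cells, 1,000/well, exposed 2 h at 37 C to titrations up to 46 uM final.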

[8] = molecular target: Mitogen-activated protein kinase 10 (Mus musculus) (UniProt Q61831); experiment: JNK3 AlphaScreen Assay (AID 530); conditions: JNK3 lysate, c-Jun phosphorylation; series mostly up to 11.4 µM;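 note: kinase came from lysate of stimulated human HepG2 cells; signal reports phosphorylation of biotinylated GST-cJun 1-79 at Ser73 with 10 µM ATP; % is set by controls: 0 for no effect and ±100 for the full control effect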
Method in brief: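 Room-temperature AlphaScreen kinase assay; pre-activated HepG2 lysate as JNK3 source, biotin-GST-cJun(1-79) substrate, 10 uM ATP, compound 15 min preincubation.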

[9] = molecular target: 3',5'-cyclic-AMP phosphodiesterase 4B (Homo sapiens) (UniProt Q07343); experiment: qHTS Assay for Inhibitors of PDE-IV (AID 607; active = well fitted activation curve with a large enough effect in the main read-out, with a control signal flat, not every such curve was filed as active; note: % of control where 0% means no effect); conditions: HEK293 ACTOne CNG channel cells, membrane potential fluorescence; series mostly up to 22.9 µM
Method in brief: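 Live HEK293 cells with a modified cyclic nucleotide-gated (CNG) channel report intracellular cAMP via membrane-potential dye fluorescence (ex 535/em 590 nm). Endogenous PDE-IV was targeted. Compounds were tested at up to 22.9 uM final; RO 20-1724 100 uM served as control.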

[10] = molecular target: Cytochrome P450 2C9 (Homo sapiens) (UniProt P11712); experiment: qHTS Assay for Inhibitors and Substrates of Cytochrome P450 2C9 (AID 883; active = well fitted inhibition curve with a large enough effect; note: potency is the fitted concentration of half-maximal effect; nearly all actives have a fitted effect of over 60% in size); conditions: recombinant CYP2C9, luciferin-H luminescence, 60 min; series mostly up to 11.4 µM
Method in brief: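 Turnover of Luciferin-H (100uM, KM) by 10nM human CYP2C9 was measured over 60 min at 37C with NADPH regeneration; inhibitors and some substrates reduce luminescence. Data normalized to sulphaphenazole 57uM.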

Chain of 3',5'-cyclic-AMP phosphodiesterase 4B (Homo sapiens) (Q07343 whole entry, looked up): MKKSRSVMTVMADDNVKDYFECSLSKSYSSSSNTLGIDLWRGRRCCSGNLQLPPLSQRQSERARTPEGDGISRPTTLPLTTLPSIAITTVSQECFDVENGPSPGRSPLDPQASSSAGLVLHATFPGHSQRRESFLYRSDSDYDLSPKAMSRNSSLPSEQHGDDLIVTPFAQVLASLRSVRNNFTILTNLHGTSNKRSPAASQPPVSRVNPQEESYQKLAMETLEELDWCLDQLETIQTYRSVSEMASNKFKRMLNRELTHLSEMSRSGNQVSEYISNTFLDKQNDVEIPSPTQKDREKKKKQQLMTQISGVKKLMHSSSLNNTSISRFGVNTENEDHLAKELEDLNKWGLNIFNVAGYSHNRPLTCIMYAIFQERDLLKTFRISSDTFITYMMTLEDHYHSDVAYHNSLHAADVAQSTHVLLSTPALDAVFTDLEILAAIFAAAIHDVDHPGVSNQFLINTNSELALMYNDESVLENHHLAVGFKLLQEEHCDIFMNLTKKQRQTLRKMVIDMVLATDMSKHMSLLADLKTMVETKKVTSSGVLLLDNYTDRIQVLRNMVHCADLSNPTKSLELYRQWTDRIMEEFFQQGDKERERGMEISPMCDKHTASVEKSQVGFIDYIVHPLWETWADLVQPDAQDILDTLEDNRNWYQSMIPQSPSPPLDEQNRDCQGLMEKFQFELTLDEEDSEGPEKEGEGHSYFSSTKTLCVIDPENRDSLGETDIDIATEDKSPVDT
Chain of Glucocorticoid receptor (Homo sapiens) (P04150 whole entry, looked up, the tested form may be a part): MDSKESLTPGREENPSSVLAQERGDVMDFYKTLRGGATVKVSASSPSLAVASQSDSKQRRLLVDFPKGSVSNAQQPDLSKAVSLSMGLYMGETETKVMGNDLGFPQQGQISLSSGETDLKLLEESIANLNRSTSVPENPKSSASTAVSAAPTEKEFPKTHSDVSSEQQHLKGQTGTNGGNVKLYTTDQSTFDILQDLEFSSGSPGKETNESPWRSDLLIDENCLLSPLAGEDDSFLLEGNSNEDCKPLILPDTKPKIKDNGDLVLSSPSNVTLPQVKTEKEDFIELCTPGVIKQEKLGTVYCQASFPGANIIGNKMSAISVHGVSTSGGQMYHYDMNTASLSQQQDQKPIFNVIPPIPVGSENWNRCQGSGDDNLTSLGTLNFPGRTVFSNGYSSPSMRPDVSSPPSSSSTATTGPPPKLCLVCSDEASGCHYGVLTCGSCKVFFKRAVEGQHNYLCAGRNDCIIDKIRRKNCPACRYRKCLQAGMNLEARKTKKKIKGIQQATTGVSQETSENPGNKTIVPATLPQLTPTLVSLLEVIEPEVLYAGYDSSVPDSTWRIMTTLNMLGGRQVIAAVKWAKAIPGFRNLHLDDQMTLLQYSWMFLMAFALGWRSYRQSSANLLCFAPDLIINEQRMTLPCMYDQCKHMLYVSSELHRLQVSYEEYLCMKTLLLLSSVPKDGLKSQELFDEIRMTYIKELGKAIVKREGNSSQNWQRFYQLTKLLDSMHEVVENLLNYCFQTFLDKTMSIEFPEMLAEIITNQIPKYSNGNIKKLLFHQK
Chain of Cytochrome P450 1A2 (Homo sapiens) (P05177 whole entry, looked up): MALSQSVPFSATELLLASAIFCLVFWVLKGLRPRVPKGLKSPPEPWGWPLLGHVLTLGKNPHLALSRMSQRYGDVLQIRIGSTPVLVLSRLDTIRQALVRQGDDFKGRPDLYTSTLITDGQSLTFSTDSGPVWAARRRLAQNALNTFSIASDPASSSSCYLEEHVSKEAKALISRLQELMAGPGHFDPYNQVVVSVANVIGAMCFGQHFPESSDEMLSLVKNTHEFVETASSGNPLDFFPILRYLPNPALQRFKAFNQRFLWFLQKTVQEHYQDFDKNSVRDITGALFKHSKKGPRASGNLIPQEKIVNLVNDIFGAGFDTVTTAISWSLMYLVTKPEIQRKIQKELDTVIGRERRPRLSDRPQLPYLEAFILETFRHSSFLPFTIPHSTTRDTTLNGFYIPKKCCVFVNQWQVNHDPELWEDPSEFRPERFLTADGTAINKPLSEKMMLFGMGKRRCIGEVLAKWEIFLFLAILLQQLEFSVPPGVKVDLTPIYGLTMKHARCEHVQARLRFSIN
Chain of Lysosomal acid glucosylceramidase (Homo sapiens) (P04062 whole entry, looked up): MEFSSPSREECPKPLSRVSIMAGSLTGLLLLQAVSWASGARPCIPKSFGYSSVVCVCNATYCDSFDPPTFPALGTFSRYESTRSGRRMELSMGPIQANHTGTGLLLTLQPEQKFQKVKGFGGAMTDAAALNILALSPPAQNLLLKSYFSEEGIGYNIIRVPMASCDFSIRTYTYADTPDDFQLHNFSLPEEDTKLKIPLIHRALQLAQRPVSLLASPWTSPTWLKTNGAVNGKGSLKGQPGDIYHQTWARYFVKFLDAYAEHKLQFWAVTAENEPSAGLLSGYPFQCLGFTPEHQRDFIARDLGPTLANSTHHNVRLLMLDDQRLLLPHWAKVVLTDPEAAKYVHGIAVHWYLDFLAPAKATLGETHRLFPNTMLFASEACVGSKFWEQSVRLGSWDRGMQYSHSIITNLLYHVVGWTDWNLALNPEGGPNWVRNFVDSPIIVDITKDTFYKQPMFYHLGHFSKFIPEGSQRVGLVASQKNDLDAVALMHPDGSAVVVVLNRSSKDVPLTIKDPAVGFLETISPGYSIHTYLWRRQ
Chain of Cytochrome P450 2C9 (Homo sapiens) (P11712 whole entry, looked up): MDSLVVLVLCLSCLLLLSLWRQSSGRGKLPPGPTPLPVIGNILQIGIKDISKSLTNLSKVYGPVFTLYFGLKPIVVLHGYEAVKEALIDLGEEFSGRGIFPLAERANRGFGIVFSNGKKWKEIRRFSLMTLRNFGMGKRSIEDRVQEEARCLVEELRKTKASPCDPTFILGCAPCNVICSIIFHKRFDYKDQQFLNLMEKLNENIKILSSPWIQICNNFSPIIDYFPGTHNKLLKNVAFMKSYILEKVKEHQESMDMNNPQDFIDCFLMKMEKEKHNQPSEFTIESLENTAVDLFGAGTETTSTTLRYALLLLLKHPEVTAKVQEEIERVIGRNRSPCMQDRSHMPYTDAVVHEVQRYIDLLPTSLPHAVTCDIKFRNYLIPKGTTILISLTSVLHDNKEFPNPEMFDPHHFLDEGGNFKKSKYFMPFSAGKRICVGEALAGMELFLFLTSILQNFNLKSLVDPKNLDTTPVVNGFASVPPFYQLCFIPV

| SMILES | Potency [1] [µM] | activity change, negative = inhibition [2] [%] | Potency [3] | activity change, negative = inhibition [4] [%] | activity, negative = inhibition [5] [%] | Potency [6] [µM] | Potency [7] [µM] | Potency [8] | Potency [9] | activity change, negative = inhibition [3] | Potency [10] |
| --- | --- | --- | --- | --- | --- | --- | --- | --- | --- | --- | --- |
| S=c1nc[nH]c2c1ncn2Cc1ccco1 | > 11.4 | 8.99 | inactive | -0.242 | 5.55 | > 46 | > 9.22 | inactive | inactive |  |  |
| COC(=O)CCCC(=O)O | > 11.4 | 1.55 |  | -3.39 | -4.13 | > 46 | > 9.22 | inactive | inactive | -7.3% [at 2.29 µM] |  |
| C/C(=N/NC1=NCCN1)c1cn(C2=NCCN2)nc1C | > 11.4 | 6.21 |  | -15.6 | 1.37 | > 46 | > 9.22 | inactive | inactive | -13.9% [at 2.29 µM] |  |
| CCn1c2ccccc2c2nnc(NCCCO)nc21 | > 11.4 | 7.47 | 1.58 µM (active) | 10.3 | 1 | > 46 | > 9.22 | inactive | inactive |  |  |
| c1cc(NNc2cccc(-c3nn[nH]n3)c2)cc(-c2nn[nH]n2)c1 | > 11.4 | 5.72 |  | 2.46 | 2.5 | > 46 | > 9.22 | inactive | inactive | -15.5% [at 2.29 µM] |  |
| O=S(=O)(O)[C@@H](CO)c1ccccc1 (tested in a mixture with another compound) | > 11.4 | -0.645 |  | 3.56 | -7.29 | > 46 | > 9.22 | inactive | inactive | -1.9% [at 2.29 µM] |  |
| c1ccc2c(c1)C(=Nc1ccc(N=C3c4ccccc4-c4ccccc43)cc1)c1ccccc1-2 | > 11.4 | -0.81 |  | 10.5 | 4.55 | > 46 | > 9.22 | inactive | inactive | -19.6% [at 2.29 µM] |  |
| O=C(O)[C@@H]1[C@@H](C(=O)O)[C@]23C[C@@]2(C(=O)O)[C@]2(C(=O)O)CCC3=C3CCCC312 | > 11.4 | 10.3 | 2.51 µM (active) | 0.691 | -2.48 | > 46 | > 9.22 | inactive | inactive |  |  |
| CCOc1ccccc1Nc1ccc(N)cc1S(=O)(=O)O | > 11.4 | 6.02 |  | -5.87 | -1.52 | > 46 | > 9.22 | inactive | inactive | -12.6% [at 2.29 µM] |  |
| NC(N)=NC(N)=Nc1c(F)c(F)c(F)c(F)c1F | > 11.4 | 8.28 |  | -23.3 | 3 | > 46 | > 9.22 | inactive | inactive | 10.9% [at 2.29 µM] |  |
| Cc1ccc(S(=O)(=O)NC(=O)Nc2ncn[nH]2)cc1 | > 11.4 | 3.19 |  | 13 | 0.243 | > 46 | > 9.22 | inactive | inactive | -21.5% [at 2.29 µM] |  |
| Cc1cc(Cl)ccc1OCC(=O)Nc1nc(N)nc(N)n1 | > 11.4 | 7.35 |  | 1.27 | -6.25 | > 46 | > 9.22 | inactive | inactive | 2.1% [at 2.29 µM] |  |
| CC(C)=NNc1ncnc2nc[nH]c12 | > 11.4 | -3.94 | 0.794 µM (active) | 3.34 | 8.2 | > 46 | > 9.22 | inactive | inactive |  |  |
| NNC(=O)c1ccc[n+](CCc2ccccc2)c1 | > 11.4 | 11.3 | inactive | -4.8 | -0.167 | > 46 | > 9.22 | inactive | inactive |  |  |
| O=C(O)c1[nH]c2c([N+](=O)[O-])cc([N+](=O)[O-])cc2c1C(=O)O | > 11.4 | 0.189 | 0.126 µM (active) | 2.5 | -6.73 | > 46 | > 9.22 | inactive | inactive |  | 3.16 µM (active) |
| CC(CCC(=O)O)(c1cc(Br)c(O)c(Br)c1)c1cc(Br)c(O)c(Br)c1 | > 11.4 | 17.5 |  | 3.8 | 0.505 | > 46 | > 9.22 | inactive | inactive | -17.9% [at 2.29 µM] | 3.16 µM (active) |
